Laboratory results published in article PMC5540273 (PLoS ONE, 2017).

How the values were obtained:
Conditions in all cases: concentration: 1 μM, replicates: in singlicate; n = 1
[1] = tested on: T1, NIM1
T1 construct: gene MGC42105

[2] = tested on: NLK
[3] = tested on: T2, OSR1
T2 construct: gene OXSR1

[4] = tested on: PAK1
[5] = tested on: PAK2
[6] = tested on: PAK3
[7] = tested on: PAK4
[8] = tested on: PAK6
[9] = tested on: PAK7
[10] = tested on: T3, PCTK1
T3 construct: gene CDK16

[11] = tested on: T4, PCTK2
T4 construct: gene CDK17

[12] = tested on: T5, PCTK3
T5 construct: gene CDK18

[13] = tested on: PDGFRA
[14] = tested on: PDGFRB
[15] = tested on: PDPK1
[16] = tested on: PFTAIRE2
[17] = tested on: T6, PFTK1
T6 construct: gene CDK14

[18] = tested on: PHKG1
[19] = tested on: PHKG2
[20] = tested on: PIK3C2B
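Also: KINOMEscan kinase panel screen.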

SMILES	%Inh [1] [%]	%Inh [2] [%]	%Inh [3] [%]	%Inh [4] [%]	%Inh [5] [%]	%Inh [6] [%]	%Inh [7] [%]	%Inh [8] [%]	%Inh [9] [%]	%Inh [10] [%]	%Inh [11] [%]	%Inh [12] [%]	%Inh [13] [%]	%Inh [14] [%]	%Inh [15] [%]	%Inh [16] [%]	%Inh [17] [%]	%Inh [18] [%]	%Inh [19] [%]	%Inh [20] [%]
CCCCc1nn2ncccc2c1-c1ccnc(Nc2ccc(N3CCN(C)CC3)cc2)n1 [GW684941]	47	54	12	23	0	0	0	48	1	26	37	16	98.8	100	0	0	0	20	4	66
Clc1ccc(-c2nn3ncccc3c2-c2ccnc(Nc3ccc4c(c3)OCCO4)n2)cc1 [GW829116]	0	61	0	0	28	0	0	2	0	0	0	0	24	99.9	0	0	0	0	0	0
CN1CCN(CCCNc2nccc(-c3c(-c4ccc(F)cc4)nn4cc(C(F)(F)F)ccc34)n2)CC1 [GW621581]	0	55	6	8	7	30	0	0	0	0	0	12	0	10	3	13	0	0	0	0
O=C(Nc1cccc(Oc2ccc3nc(NC(=O)C4CC4)cn3n2)c1)c1ccccc1C(F)(F)F	0	37	0	8	6	4	0	9	0	0	0	6	99.7	100	0	7	0	18	6	0
c1ccc(-c2n[nH]cc2Nc2ccnc3ccccc23)nc1 [GW694077]	25	53	7	6	50	1	20	0	2	4	0	9	20	65	0	16	18	0	30	29
COc1cc(Nc2nccc(N3CCC(NC(=O)Nc4cccc(C(C)=O)c4)C3)n2)cc(OC)c1OC (centres unmarked) [GSK1379753]	11	21	6	0	0	100	0	7	13	10	26	0	0	77	0	0	23	0	2	0
COC(=O)Nc1nc2cc(Oc3ccc(NC(=O)Nc4cc(C(F)(F)F)ccc4F)cn3)ccc2[nH]1.Cl.Cl [GW681170]	27	30	0	0	0	9	0	0	0	0	16	16	94.7	99.8	0	68	21	0	0	0
C[C@@H]1CC[C@@H](C(=O)Nc2ccccc2)CN1c1cc(-c2ccc3c(N)n[nH]c3c2)nc(N)n1 [GSK2286062]	23	11	10	20	6	0	0	0	6	0	13	10	0	23	64	7	29	0	21	0
Cl.Cl.NCC(NCc1ccc(-c2ccnc3[nH]ccc23)s1)c1ccccc1 (centres unmarked) [GSK1321565]	0	8	10	0	0	69	0	2	0	0	0	0	5	44	0	4	1	19	13	0
COc1ccc(CNC(=O)NC2CCN(c3ccnc(Nc4ccc(F)cc4)n3)CC2)cc1 [GSK1379788]	8	0	0	0	0	6	0	0	2	0	0	0	0	35	0	0	13	0	0	0
O=C(Nc1cccc(-c2nn3ccccc3c2-c2ccnc(Nc3cccc(C(F)(F)F)c3)n2)c1)c1c(F)cccc1F [GSK292658]	2	33	19	9	6	21	0	0	0	2	0	0	10	97.3	0	15	8	0	0	0
Cn1cc(-c2ccc3c(c2)CCN3C(=O)Cc2cccc(Cl)c2)c2c(N)ncnc21 [GSK2606590]	0	0	16	17	22	46	0	0	9	0	0	7	84	100	40	18	32	17	0	89
NCCCC(NC(=O)c1cc(Br)c(-c2ccnc3[nH]ccc23)s1)c1ccccc1.O=C(O)C(F)(F)F.O=C(O)C(F)(F)F (centres unmarked) [GSK1287544]	15	0	57	2	41	67	2	56	29	10	0	0	0	28	14	25	0	0	0	0
c1ccc(-c2cnc3nccnn23)cc1 [AH20685]	0	0	0	13	20	2	0	0	0	7	0	15	0	23	0	0	0	40	0	0
c1ccc(Oc2ccc(Nc3ccnc4cc(-c5ccc(CNCCN6CCOCC6)o5)ccc34)cc2)nc1 [GW567145]	20	12	2	0	0	3	0	0	0	0	0	2	65	89	0	6	11	3	0	0
Cc1ccc(F)c(C(=O)Nc2cccc(-c3nn4ccccc4c3-c3ccnc(Nc4cccc(F)c4)n3)c2)c1F [GSK361061]	0	77	100	4	21	42	3	0	14	0	0	16	6	99.7	11	18	11	14	6	0
